# Only some compounds are listed: those with a hit (about 6.9% of all), similar ones and a draw of the others.
# NS3h inh CB: blocks HCV NS3 helicase binding to DNA. 1.6% of 16,000 active. inhibition, % at 100 µM. NS3h Cy5-dT15 DNA binding, fluorescence polarization;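 active = inhibition above the average over every tested compound plus 3 SD, cut at about 40% in these data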
# Cy5 interf NS3h: counter-screen for HCV NS3 helicase inhibitors: fluorescence interference | 6% of 16,000 active | Cy5-dT15 DNA with NS3h; actives lie on both sides; signal over control mean, under 1 quenches | fluorescence interference ratio at 100 µM;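 active = compound fluorescence over control fluorescence at most 0.8, a quencher, or at least a set upper limit, an enhancer; inactive = ratio between 0.8 and the set upper limit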
# A number is an active result; - = inactive.
SMILES,NS3h inh CB,Cy5 interf NS3h
O=C1NC(=S)N(c2ccc(Cl)cc2)C(=O)C1=Cc1ccsc1,-,-
Nc1ccc(Nc2nc(-c3ccc(Br)cc3)cs2)cc1,-,0.78
CCC(C)c1ccc(OCCOc2ccc(C=C3C(=O)NC(=S)NC3=O)cc2OC)cc1 (configuration not stated),-,-
Cc1ccc(N2C(=O)NC(=O)/C(=C\c3ccc(O)c(Br)c3)C2=O)cc1,-,-
CC1CCCCN1CC#CC(O)(c1ccccc1)c1ccccc1 (configuration not stated),-,-
Cc1ccc(C(=O)CCNc2ccc(C)c(Cl)c2)o1,-,-
COc1ccc(N2C(=O)NC(=O)/C(=C\c3cc(OC)c(OC)cc3OC)C2=O)cc1,-,-
O=C1NC(=O)N(c2ccccc2F)C(=O)/C1=C/c1ccc(O)c(Cl)c1,-,-
COc1ccc2c(Cl)c(C(=O)Nc3ccc(N4CCOCC4)cc3)sc2c1,-,-
O=C1C=CC(=O)N1c1ccc(Cc2ccc(N3C(=O)C=CC3=O)c(Cl)c2)cc1Cl,-,-
COc1ccc(N=Cc2ccc(Br)s2)c([N+](=O)[O-])c1,-,-
Cc1cc([N+](=O)[O-])ccc1-c1ccc(C(=O)Nc2ccc(Cl)cn2)o1,-,0.77
CCC(C)NCC(O)Cn1c2ccc(Cl)cc2c2cc(Cl)ccc21 (configuration not stated),-,0.77
C/C(=N/N=C\c1ccccc1)C1C(=O)c2ccccc2C1=O,-,0.68
CCOc1ccc(/C=C2/C(=O)NC(=O)N(c3ccc(OCC)cc3)C2=O)cc1,-,-
Cc1ccc(-n2nc(-c3ccccc3)c3c2C(=O)C=CC3=O)cc1,44,-
COc1ccc(-n2c(C)cc(/C=C(\C#N)C(=O)Nc3ccccc3)c2C)cc1,-,-
Cc1cc(/C=C2\C(=O)NC(=S)N(c3ccccc3)C2=O)c(C)n1-c1cccnc1,-,1.2
CC(C)CC1CC(C)(C(=O)CSc2n[nH]c(-c3ccccc3)n2)OC1=O (configuration not stated),-,-
CC1CCN(C(=O)COc2ccc(-c3ccccc3)cc2)CC1,-,0.67
CN1C(=O)N(C)C(NC(=O)NC(C)(C)C)C1NC(=O)NC(C)(C)C (configuration not stated),-,-
COc1ccc2oc(C(Cl)(Cl)Cl)cc(=O)c2c1,-,-
COc1ccc(N(CC(=O)Nc2ccc(Cl)cc2)S(C)(=O)=O)cc1,-,-
COCCOC(=O)c1c(C)oc2ccc(OCc3cccc(F)c3)cc12,-,-
Cc1ccc(Nc2nc(-c3ccc(-c4ccccc4)cc3)cs2)cc1,-,-
SMILES,NS3h inh CB,Cy5 interf NS3h
O=C(CC(Nc1ccc2ncccc2c1)c1ccccc1)c1ccccc1 (configuration not stated),-,-
C=CCOc1ccc(/C=C2/C(=O)NN(c3ccc(C)c(Cl)c3)C2=O)cc1OC,-,-
O=C1/C(=C\c2ccc(I)cc2)SC(=S)N1c1cccc(Cl)c1,-,-
COc1ccc(CC(=O)Nc2ccc(Br)cc2)cc1OC,-,-
O=C1NC(=O)N(c2cccc(Cl)c2)C(=O)/C1=C/c1ccc(O)c(Cl)c1,-,-
O=C1NN(c2ccccc2)C(=O)/C1=C/c1cccn1-c1ccc([N+](=O)[O-])cc1,-,0.61
CCC(C)c1ccc(OCCOc2ccc(C=C3C(=O)NC(=S)NC3=O)cc2)cc1 (configuration not stated),46,-
CC(=O)Oc1ccc(-c2cccc(C(=O)NC(CO)C(O)c3ccc([N+](=O)[O-])cc3)c2)cc1 (configuration not stated),-,-
N#Cc1c(-c2ccc(Cl)cc2)n(Cc2ccccc2)c(=O)n(Cc2ccccc2)c1=O,-,-
CC(C)CC(NC(c1ccccc1)(c1ccccc1)c1ccccc1)C(=O)O (configuration not stated),-,0.58
COc1cc(/C=C2\SC(=Nc3ccc(C)cc3)NC2=O)ccc1O,-,-
O=C(Cc1ccccc1[N+](=O)[O-])NCC1CCCO1 (configuration not stated),-,-
O=C(NCC1(c2ccccc2)CCCC1)c1ccc(F)cc1,-,-
Cc1cccc(N2C(=O)C(=O)C(=C(O)c3ccccc3)C2c2ccccc2F)c1 (configuration not stated),-,-
CC1CCN(C(=O)c2ccccc2)CC1,-,0.68
O=C(CSC1CC(=O)N(c2cccc(Br)c2)C1=O)Nc1ccc(Cl)cc1 (configuration not stated),43,0.79
CN1CCN(C(=O)c2ccccc2NC(=O)CN2C(=O)c3ccccc3C2=O)CC1,-,0.77
Cc1cc(C(=O)N/N=C\c2ccc(-c3ccc(Cl)c(Cl)c3)o2)n[nH]1,-,-
NC(=N/N=C/c1ccc(F)cc1)N/N=C/c1ccc(F)cc1,-,-
Cc1ccccc1C(=O)Nc1ccc(-c2cnc(-c3ccc(NC(=O)c4ccccc4C)cc3)nc2)cc1,-,0.75
O=C(/C=C/c1ccc(/C=C/C(=O)c2cccc(N3C(=O)C=CC3=O)c2)cc1)c1cccc(N2C(=O)C=CC2=O)c1,-,-
O=C(NCCCO)/C(=C/c1ccc(-c2cccc([N+](=O)[O-])c2)o1)NC(=O)c1ccccc1,-,0.79
O=C(NCCN1CCOCC1)C(=O)NCc1ccc(Cl)cc1,-,1.3
CN(Cc1ccccc1)C(=O)c1nn2c(C(F)(F)F)cc(-c3ccccc3)nc2c1Cl,-,0.61
CC1=NN(c2ccc(C(=O)O)cc2)C(=O)/C1=C\c1ccc(-c2cccc(C(=O)O)c2)o1,-,-
SMILES,NS3h inh CB,Cy5 interf NS3h
COc1cc(C(=O)NCCC(C)C)c([N+](=O)[O-])cc1OC,-,-
CCc1ccc(S(=O)(=O)Nc2cc(Br)c(O)c3ccccc23)cc1,-,-
Cc1ccc(/C=N\NC(=O)c2ccccc2C)cc1,-,0.79
Cc1ccc(N2NC(=O)/C(=C/c3ccc(Cl)cc3)C2=O)cc1,-,0.68
COC(=O)C1=C(O)/C(=C\c2ccc(C(=O)O)cc2)N=C1C,-,-
O=C(Oc1ccc(-c2nc3ccccc3[nH]2)cc1)c1ccc(Cl)cc1,-,-
CCOC(=O)C1=C(C)NC(=O)NC1c1ccc(OC)cc1OC (configuration not stated),-,-
CCc1ccccc1N1C(=O)/C(=C/c2cc(C)n(C)c2C)C(=O)NC1=S,-,1.2
CCN1C(=O)/C(=C/c2cn(-c3ccccc3)nc2-c2cc3ccccc3oc2=O)SC1=S,-,-
Cc1cc(Br)ccc1N1C(=O)/C(=C/c2cc(C)n(C)c2C)C(=O)NC1=S,-,1.2
O=C(/C(=C/c1ccccc1[N+](=O)[O-])c1nc2ccccc2s1)c1ccccc1,-,-
O=C1NC(=S)S/C1=C/c1ccc(-c2ccccc2)o1,-,-
O=C(NCCCN1CCOCC1)/C(=C/c1ccc(-c2ccc(Cl)cc2)o1)NC(=O)c1ccccc1,-,-
COc1ccc(NC(=O)CN(c2ccc(F)cc2)S(=O)(=O)c2ccccc2)cc1OC,-,-
CCOC(=O)c1c(NC(=O)Cn2cnc([N+](=O)[O-])n2)sc2c1CCC2,-,0.57
O=C(Oc1ccc(Oc2ccccc2)cc1)c1ccc(Br)o1,-,1.2
O=C1C(=O)N(c2nc3ccccc3s2)C(c2ccccc2F)C1=C(O)c1ccccc1 (configuration not stated),-,-
COc1cc(-c2cc(C(F)(F)F)n3ncc(C(=O)Nc4cccc5ccccc45)c3n2)cc(OC)c1OC,-,-
O=C(Nc1ccccc1F)c1cc2cc([N+](=O)[O-])ccc2oc1=O,-,-
O=C(NC(=S)Nc1ccc(Cc2ccncc2)cc1)c1ccccc1,-,-
CC(=O)C(C)Oc1ccc2ccc(=O)oc2c1 (configuration not stated),-,-
Cc1nc2ccccc2n1C(=O)c1ccc([N+](=O)[O-])cc1,-,-
O=C1CC(c2ccc([N+](=O)[O-])cc2)=NN1,-,-
